Only a selection was taken, and hits are over-represented in it overall.
ERK EGF block: qHTS Assay for Inhibitors of the ERK Signaling Pathway using a Homogeneous Screening Assay; Stimulation with EGF; HEK293-V1b, EGF-stimulated phospho-ERK AlphaScreen; Potency, µM (top dose mostly 11.5 µM), usual class: inhibitors; 0.41% of 130,000 active; AID 1454, 2008; further: nearly all actives have a fitted effect of over 55% in size
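Stably V1b-transfected HEK293 cells; 30 min compound, then EGF 25 nM final for 5 min at 37C; 10 min lysis; phospho-ERK by AlphaScreen after 5 hr beads at room temperature.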
NPSR antag: qHTS Assay for Antagonists of the Neuropeptide S Receptor: cAMP Signal Transduction; Q6W5P4; CHO-NPSR cells, cAMP TR-FRET, antagonist mode; Potency, µM (series often up to 38.3 µM), usual class: inhibitors; 1% of 220,000 active; AID 1461, 2008; further: nearly all actives have a fitted effect of over 50% in size
pERK EGF inh: Confirmation Concentration-Response Assay for Inhibitors of the ERK Signaling Pathway using a Homogeneous Screening Assay; Stimulation with EGF; shares compounds with ERK EGF block; HEK293 EGF-stimulated ERK phosphorylation, AlphaScreen; Potency, µM (top dose mostly 57.5 µM), usual class: inhibitors; 60% of 60 active; AID 1725, 2009
cRaf kinase inh: Assay for Inhibitors of the ERK Signaling Pathway using a Homogeneous Screening Assay: c-Raf Inhibition; shares compounds with ERK EGF block; c-Raf kinase inhibition, homogeneous biochemical assay; activity change, negative = inhibition, % at 76.9 µM; 70 tested, under 10 active; AID 1728, 2009
Target sequence (P04049 whole entry, looked up): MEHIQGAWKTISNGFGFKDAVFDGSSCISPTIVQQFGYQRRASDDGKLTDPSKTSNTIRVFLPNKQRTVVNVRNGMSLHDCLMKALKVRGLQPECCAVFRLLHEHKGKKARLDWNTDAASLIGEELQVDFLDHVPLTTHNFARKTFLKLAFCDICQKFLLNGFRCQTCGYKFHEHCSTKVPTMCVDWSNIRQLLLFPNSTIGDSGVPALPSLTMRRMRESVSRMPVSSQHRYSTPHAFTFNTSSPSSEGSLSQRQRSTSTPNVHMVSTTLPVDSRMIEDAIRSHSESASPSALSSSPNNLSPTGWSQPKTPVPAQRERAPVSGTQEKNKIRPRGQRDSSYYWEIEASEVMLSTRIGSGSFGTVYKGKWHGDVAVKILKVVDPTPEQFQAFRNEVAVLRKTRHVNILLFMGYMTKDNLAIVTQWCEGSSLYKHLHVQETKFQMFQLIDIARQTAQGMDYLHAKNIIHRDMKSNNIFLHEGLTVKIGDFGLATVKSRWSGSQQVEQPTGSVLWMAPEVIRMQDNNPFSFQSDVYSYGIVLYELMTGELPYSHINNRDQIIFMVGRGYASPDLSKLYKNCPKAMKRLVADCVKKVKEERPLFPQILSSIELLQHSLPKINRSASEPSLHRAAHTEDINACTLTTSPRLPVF
MEK1 kinase inh: Assay for Inhibitors of the ERK Signaling Pathway using a Homogeneous Screening Assay: MEK Inhibition; shares compounds with ERK EGF block; homogeneous MEK kinase activity assay, ERK pathway; Potency, µM (doses to about 76.9 µM), hits mostly inhibitors; 70 tested, under 10 active; AID 1732, 2009
Each line names hits and unclear results; the compound was inactive in the other large screens (follow-up assays come after a bar, where shown). The call rests on the fitted dose curve; in most records, active means well fitted curve in the direction sought with a large enough effect; inconclusive means small, poorly fitted or top-dose-only effect, or another doubt; inactive means no such curve, though single readings can be large; an effect the other way counts as inactive or inconclusive.

CC(C)Oc1ccc2c(=O)c3cc(C(=O)O)ccc3oc2c1	none (no result: NPSR antag)
NC(=O)C1CCN(C2=C(NS(=O)(=O)c3ccccc3)C(=O)c3ccccc3C2=O)CC1	ERK EGF block inconclusive
CNc1cccc2c1C(=O)c1ccccc1C2=O	ERK EGF block 10µM | pERK EGF inh 14µM | cRaf kinase inh inactive | MEK1 kinase inh inactive
C=C[C@@]1(C)CC(=O)[C@@]2(O)[C@@]3(C)[C@@H](O)CCC(C)(C)[C@@H]3[C@H](OC(=O)CCN(C)C)[C@H](OC(C)=O)[C@@]2(C)O1	none (no result: NPSR antag)
N#CC(C#N)=C1C=CC=CN1/C(=C\c1ccco1)C(=O)c1ccc(Cl)cc1	ERK EGF block 10µM, NPSR antag inconclusive | pERK EGF inh inconclusive | cRaf kinase inh inactive | MEK1 kinase inh inactive
c1ccc(Nc2ncnc3ccc(-c4cccnc4)cc23)cc1	ERK EGF block 2.5µM (no result: NPSR antag) | pERK EGF inh 3.5µM | cRaf kinase inh inconclusive | MEK1 kinase inh inactive
N#C/C(=C(/N)Sc1ccc(N)cc1)c1ccccc1C(F)(F)F	ERK EGF block 0.89µM (no result: NPSR antag) | cRaf kinase inh inactive | MEK1 kinase inh inactive
COc1cc2nc(N(C)CCCNC(=O)[C@@H]3CCCO3)nc(N)c2cc1OC	none (no result: NPSR antag)
Cc1ccc(Nc2c(-c3ccccn3)nc3cc(C)ccn23)cc1	NPSR antag inconclusive
COc1ccc(N2CC(=O)N(c3ccccc3)C2=S)cc1	none
COc1ccc(-c2nc3cnc(N(C)C)nc3n(CCc3ccccc3)c2=O)cc1	ERK EGF block inconclusive (no result: NPSR antag) | pERK EGF inh inconclusive | cRaf kinase inh inactive | MEK1 kinase inh inactive
COc1cccc(Cn2c(=O)c(-c3cccc(F)c3)nc3cncnc32)c1	none (no result: NPSR antag)
O=C1C(SCCO)=C(SCCO)C(=O)c2ccccc21	ERK EGF block inconclusive, NPSR antag 13µM
COC(=O)[C@H]1O[C@@H](c2cc(OC)c(C)c(OC)c2OCc2ccccc2)[C@H](C)[C@@H]2O[C@]12C	none (no result: NPSR antag)
CCOc1ccccc1N1CCN(C2=C(NS(=O)(=O)c3cccs3)C(=O)c3ccccc3C2=O)CC1	none (no result: ERK EGF block)
Cc1nn(-c2ccccc2)c(N2CCCC2)c1/C=N/Nc1ccc(S(=O)(=O)Nc2ccccc2)cc1[N+](=O)[O-]	none
O=S(=O)(c1ccccc1)N1CCC2(CCCN(Cc3cc(C(F)(F)F)cc(C(F)(F)F)c3)C2)CC1	none (no result: NPSR antag)
COC(=O)/C(=C1/OC(=O)C(c2ccccc2)=C1O)c1ccccc1	none (no result: NPSR antag)
Cn1c(SCC(=O)NCc2ccco2)nnc1-c1c[nH]c2ccccc12	none (no result: ERK EGF block)
Cn1c(=O)cc(Nc2ccccc2)c2c(=O)n(-c3ccccc3)c(=O)n(-c3ccccc3)c21	ERK EGF block 5µM | pERK EGF inh 10µM | cRaf kinase inh inactive | MEK1 kinase inh inactive
[2H]c1c([2H])c([2H])c(C(=O)c2sc(N3CCCCCC3)nc2-c2ccccc2)c([2H])c1[2H]	none (no result: ERK EGF block)
Cc1noc(C(=O)Nc2ccc3c(c2)OCO3)c1Cl	none
CC(C)C[C@@H](CC(=O)N[C@@H](CCC(=O)O)CC(=O)O)NC(=O)[C@@H]1CCCC[C@H]1NC(=O)C[C@@H](NC(=O)C[C@H](CO)NC(=O)[C@@H]1CNCC[C@H]1N)C(C)C	none (no result: NPSR antag)
Cc1cccc(CNc2ncnc3ccc(-c4cccc(NS(C)(=O)=O)c4)cc23)c1	ERK EGF block 6.3µM (no result: NPSR antag) | pERK EGF inh 11µM | cRaf kinase inh inconclusive | MEK1 kinase inh inactive
CCOC(=O)CSc1nc2sc(C)c(C)c2c(=O)[nH]1	none (no result: ERK EGF block)
COc1ccc2c(c1)O[C@@H](c1ccc3c(c1)OCO3)[C@H](OC(=O)NCCOc1ccccc1)C2=O	none (no result: NPSR antag)
COCCn1c(=O)c(-c2ccc(OC)cc2)nc2cnc(Nc3cccc(OC)c3)nc21	none (no result: NPSR antag)
CC1(COc2ccc(CC3SC(=O)NC3=O)cc2)CCCCC1 (configuration not stated)	none (no result: NPSR antag)
Cc1sc2ncnc(Sc3nnnn3-c3ccc(Cl)cc3)c2c1C	NPSR antag inconclusive (no result: ERK EGF block) | pERK EGF inh inactive | cRaf kinase inh inactive | MEK1 kinase inh inactive
CC(C)CN1CC[C@@]2(CCCN(C(=O)c3ccco3)C2)C1	none (no result: NPSR antag)
Cc1ccc(Nc2ncnc3sc(C)c(C)c23)cc1	ERK EGF block 8.9µM | pERK EGF inh 11µM | cRaf kinase inh inconclusive | MEK1 kinase inh inactive
CCCC(=O)OCC(=O)Nc1ccc(N=Nc2ccccc2)cc1	none
O=[N+]([O-])c1ccccc1N/N=C/c1ccc2c(c1)OCO2	ERK EGF block inconclusive | pERK EGF inh inconclusive | cRaf kinase inh inactive | MEK1 kinase inh inactive
O=C(CCNc1ccc(Br)cc1)c1cccc([N+](=O)[O-])c1	none
COc1ccc(C(=O)OC(COc2ccccc2)Cn2ccnc2)cc1 (configuration not stated)	ERK EGF block 7.1µM | pERK EGF inh 14µM | cRaf kinase inh inactive | MEK1 kinase inh inactive
Cn1c(=O)c2c(Nc3ccc(F)cc3)cc(=O)n(-c3ccccc3)c2n(C)c1=O	none
O=c1cc(-c2ccc(O)cc2)oc2cccc(O)c12	none (no result: NPSR antag) | pERK EGF inh inactive | cRaf kinase inh inconclusive | MEK1 kinase inh inactive
O=C(O)[C@H]1CN[C@H](C(=O)O)C1	none (no result: NPSR antag)
Fc1cccc(Nc2ncnc3sc4c(c23)CCC4)c1	ERK EGF block 3.2µM | pERK EGF inh 10µM | cRaf kinase inh inconclusive | MEK1 kinase inh inactive
COc1cc2ncnc(Nc3cccc(Cl)c3)c2cc1OC	ERK EGF block 0.25µM | pERK EGF inh 0.2µM | cRaf kinase inh inconclusive | MEK1 kinase inh inactive
COC(=O)C1=C(C(=O)OC)C(c2ccc(OC)c(OC)c2)c2sc(=O)[nH]c2S1 (configuration not stated)	none
Cc1[nH]c2ccc(F)cc2c1CCN(Cc1ccncc1)C(=S)Nc1cccc(F)c1	none
Cc1nc(Nc2ccc(C(=O)O)cc2)nc(Nc2ccc(C(=O)O)cc2)c1[N+](=O)[O-]	none
O=C(c1cccc(F)c1)N1CCC2(CC1)CN(C(c1ccccc1)c1ccccc1)C2	none (no result: NPSR antag)
C=C[C@]1(C)CC(=O)[C@@]2(O)[C@@]3(C)C(O)CCC(C)(C)C3C(O)C(OC(C)=O)[C@@]2(C)O1 (some centres not stated)	ERK EGF block inconclusive (no result: NPSR antag) | pERK EGF inh inactive | cRaf kinase inh inactive | MEK1 kinase inh inactive
COc1ncc2nc(-c3ccc(Cl)cc3)c(=O)n(CCc3ccccc3)c2n1	none (no result: NPSR antag)
COc1cccc(CS(=O)(=O)c2nnnn2CC(C)C)c1	none (no result: NPSR antag)
COc1cc(/C=C2\SC(=S)N(Nc3ccccc3)C2=O)ccc1O	ERK EGF block inconclusive
COc1ccc(CC(=O)Nc2ccc(N3CCN(c4ccc(OC)cc4)CC3)c(C#N)c2)cc1	none (no result: ERK EGF block)
COc1ccccc1CN1CCC2(CC1)CCN(S(=O)(=O)c1ccccc1)CC2	none (no result: NPSR antag)
N#CC(=C(/N)Sc1ccccc1N)/C(C#N)=C(/N)Sc1ccccc1N	ERK EGF block 0.89µM (no result: NPSR antag) | cRaf kinase inh inactive
CCCC1CC(C(=O)N[C@H](C(C)O)C2OC(SC)[C@@H](O)C(O)C2O)N(C)C1 (some centres not stated)	none (no result: NPSR antag)
C[C@@H]1CC[C@@]2(OC1)OC1CC3C4CC=C5CC(O)CCC5(C)C4CCC3(C)C1[C@@H]2C (some centres not stated)	none (no result: NPSR antag)
Cc1ccc(CC(Cc2nc3ccccc3[nH]2)c2nc3ccccc3[nH]2)cc1 (configuration not stated)	none (no result: NPSR antag)

Screening data as filed in PubChem.
